The source of these data is ChEMBL document CHEMBL3433997, “St. Jude Leishmania screening dataset” (2016).

What all share (assay type): functional
In experiment [1] the target is Solute carrier family 2, facilitated glucose transporter member 1 (Homo sapiens) (UniProt P11166). Nature of the experiment: ST_JUDE_LEISH: Cytotoxicity at 2uM final concentration against transgenic Leishmania Mexicana promastigotes LmGLUT1 that are glucose transport deficient and complemented with the human glucose transporter GLUT1. Activity is measured by DNA content using SYBR green in vitro.

Experiment [2] addresses Hexose transporter 1 (Plasmodium falciparum) (UniProt O97467). Nature of the experiment: ST_JUDE_LEISH: Cytotoxicity at 2uM final concentration against transgenic Leishmania Mexicana promastigotes LmPfHT that are glucose transport deficient and complemented with the Plasmodium falciparum hexose transporter. Activity is measured by DNA content using SYBR green in vitro.
The target of experiment [3] is Glucose transporter (Leishmania mexicana) (UniProt O61059). Nature of the experiment: ST_JUDE_LEISH: Cytotoxicity at 2uM final concentration against transgenic Leishmania Mexicana promastigotes LmGT2 that are glucose transport deficient and complemented with the L. Mexicana glucose transporter 2. Activity is measured by DNA content using SYBR green in vitro.

Structures are written as SMILES.

Sequence of Solute carrier family 2, facilitated glucose transporter member 1 (Homo sapiens) (P11166 whole entry): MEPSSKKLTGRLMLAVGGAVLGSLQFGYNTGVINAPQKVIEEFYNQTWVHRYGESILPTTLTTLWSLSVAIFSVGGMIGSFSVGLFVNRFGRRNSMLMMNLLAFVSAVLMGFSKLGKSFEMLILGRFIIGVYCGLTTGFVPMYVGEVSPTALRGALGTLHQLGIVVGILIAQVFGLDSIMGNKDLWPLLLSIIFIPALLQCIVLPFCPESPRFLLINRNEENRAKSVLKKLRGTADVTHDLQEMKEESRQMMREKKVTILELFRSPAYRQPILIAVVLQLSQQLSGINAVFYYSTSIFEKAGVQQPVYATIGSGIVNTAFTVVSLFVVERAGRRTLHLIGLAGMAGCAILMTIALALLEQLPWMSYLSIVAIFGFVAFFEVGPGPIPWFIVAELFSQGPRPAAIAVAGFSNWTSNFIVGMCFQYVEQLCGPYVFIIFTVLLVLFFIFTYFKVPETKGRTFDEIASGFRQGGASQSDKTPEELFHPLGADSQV

As for `CC(=O)N1N=C(c2[nH]c3ccc(Br)cc3c2C)OC1c1ccccc1` (centres undefined), the inhibition was 4.69% in experiment [1], 4.06% in experiment [2] and 3.6% in experiment [3].

Regarding `CCn1ccc2c(N3CCCC3=O)cc(C(=O)N[C@@H](Cc3ccccc3)[C@H](O)CNC(C)(C)CCCC(C)C)cc21`, the inhibition in experiment [1] was found to be 0%; in experiment [2], 0.39%; in experiment [3], 0.34%.

Regarding `COC(=O)c1cccc(CNCc2ccc(-c3ccc(-c4nc5cc(C(F)(F)F)ccc5[nH]4)s3)cc2)c1`, the inhibition in experiment [1] was 1.72%; in experiment [2], 2.29%; in experiment [3], 0.84%.

As to `O=C(CSc1nc2ccc([N+](=O)[O-])cc2s1)Nc1ccccc1-c1ccccc1`, the results for the inhibition in experiment [1], in experiment [2] and in experiment [3] were -0.42%, -0.44% and -1.03%, respectively.

On to `Cc1cc(F)ccc1Nc1nc(N(C)c2ccccc2)c2cccc(O)c2n1`, for which the results for the inhibition in experiment [1], in experiment [2] and in experiment [3] were 12.3%, 9.06% and 1.82%, respectively.

Consider `COc1ccc(-c2cc(-c3ccc(S(C)(=O)=O)cc3)cnc2N)cn1`, for which the inhibition in experiment [1] worked out at 1.1%; in experiment [2] it was 0.74%; in experiment [3] it was 3.66%.

With `CCNc1cc(C(=O)N[C@@H](Cc2ccccc2)[C@H](O)CNC23CC4CC(CC(C4)C2)C3)cc(N2CCCCS2(=O)=O)c1`, the inhibition in experiment [1] is 3.41%; in experiment [2], 3.36%; in experiment [3] it was -0.1%.

In the case of `CC(=O)Nc1ccc(C(=O)NC2CCN(c3ccnc4cc(Cl)ccc34)CC2)cc1`, the inhibition in experiment [1] was found to be 0.22%; in experiment [2], 1.09%; in experiment [3] it was 1.09%.

For the compound `CCCCn1c(=N)c(C(=O)NCc2cccnc2)cc2c(=O)n3cccc(C)c3nc21`, the inhibition turned out to be 4.38% in experiment [1], 5.85% in experiment [2] and 2.74% in experiment [3].

Regarding `C(=C(c1cccs1)c1cccs1)c1ccc(CNC2CCN(Cc3ccccc3)CC2)cc1`, the inhibition came out at 4.45% in experiment [1], 6.16% in experiment [2] and 5.77% in experiment [3].

Regarding `COc1ccccc1-c1csc(C(=O)NCC2CCN(Cc3ccc(C(C)(C)C)cc3)C2)c1` (centres undefined), the inhibition in experiment [1] came to 1.44%; in experiment [2] it was 0.16%; in experiment [3], 0.22%.

`COc1cc(NC(=O)/C=C/c2cc(F)cc(F)c2F)cc(OCCN2CCC3(CC2)OCCO3)c1`: the inhibition was 3.83% in experiment [1], 3.1% in experiment [2] and 1.7% in experiment [3].

For `CCCCNc1c(CC)c(C)c(C#N)c2nc3ccccc3n12`, the inhibition amounted to 29.1% in experiment [1], 51.4% in experiment [2] and 21.8% in experiment [3].

Consider `COc1ccc2nccc([C@@H](O)CN3CCC(NC(=O)CCC(=O)c4cc(C(C)(C)C)ccc4OC)CC3)c2c1`, for which the results for the inhibition in experiment [1], in experiment [2] and in experiment [3] were 5.04%, 4.7% and 1.95%, respectively.

With `CCc1cc2c(cc1CC)CC(NC[C@@H](O)c1ccc(O)c3[nH]c(=O)ccc13)C2`, the inhibition in experiment [1] stood at 1.34%; in experiment [2], 1.76%; in experiment [3] it was 2.1%.

Consider `N=C(NCCc1ccc(Cl)c(Cl)c1)c1ccc2ccccc2c1`, for which the inhibition in experiment [1] is 3.61%; in experiment [2] it was -1.48%; in experiment [3], -2.5%.

For `CN1CCN(CCCN(Cc2ccc(-c3cccc(CNCc4ccc5c(c4)OCO5)c3)cc2)C(=O)CCC2CCCC2)CC1`, the inhibition in experiment [1] is 2.35%; in experiment [2], 2.56%; in experiment [3], -0.03%.

With `COc1ccc(C(=O)C2CCN(CCCCNC(=O)c3ccc(NC(=O)c4ccc(Cl)cc4)cc3)CC2)c(OC)c1`, the inhibition was found to be 2.37% in experiment [1], 2.82% in experiment [2] and 1.53% in experiment [3].

For `CCCC1(C)CSc2ccccc2C(c2ccccc2)N1` (centres undefined), the inhibition in experiment [1] was determined as 4.9%; in experiment [2] it was 6.11%; in experiment [3], 7.67%.

Turning to `COc1ccc2c(NN=Cc3ccncc3)ccnc2c1`, the inhibition in experiment [1] is -0.81%; in experiment [2], -0.51%; in experiment [3], -0.6%.

Regarding `CCCCNC(=O)c1[nH]c2c(NC(=O)COc3ccccc3)cccc2c1-c1cccc(NC(=O)C(N)CO)c1` (centres undefined), the inhibition stood at 10.1% in experiment [1], 9.02% in experiment [2] and 7.27% in experiment [3].

In the case of `O=S(=O)(NCCN1CCCC1)c1cccc(-c2cccc(CNCc3ccsc3)c2)c1`, the inhibition in experiment [1] was -0.74%; in experiment [2], -0.16%; in experiment [3] it was 1.71%.

With `COc1ccccc1NC(=O)Nc1cccc(-c2cccc(-c3nc4cc(C(F)(F)F)ccc4[nH]3)c2)c1`, the inhibition in experiment [1] is -1.22%; in experiment [2] it was -0.1%; in experiment [3] it was 0.05%.

Consider `CCCCN(CCCC)C(=O)CC(O)c1cc2c(Cl)cc(Cl)cc2c2cc(C(F)(F)F)ccc12` (centres undefined), for which the inhibition in experiment [1] amounted to 1.87%; in experiment [2] it was 1.18%; in experiment [3], 2.43%.

For the compound `CC(C)(C)c1ccc(CNC(=O)/C=C/c2ccc(-c3nc4cc(C(C)(C)C)ccc4[nH]3)cc2)cc1`, the inhibition in experiment [1] is 2.35%; in experiment [2], 3.4%; in experiment [3], 4.02%.

`CC(C)C[C@@H](CNC[C@H](CC(C)C)NC(=O)OC(C)(C)C)NC(=O)OC(C)(C)C`: the inhibition in experiment [1] was -0.36%; in experiment [2], -2.4%; in experiment [3], -0.19%.

As for `Cc1cnc(C[S+]([O-])c2nc3cc(C(F)(F)F)ccc3[nH]2)cc1OCc1ccccc1` (centres undefined), the inhibition in experiment [1] amounted to 3.56%; in experiment [2] it was 4.95%; in experiment [3] it was 2.76%.

In the case of `CN(C)C(=O)CC(=O)NCc1c(Cl)cccc1Cl`, the inhibition in experiment [1] is 0.42%; in experiment [2], 4.4%; in experiment [3] it was 2%.

Regarding `CC1(C)NC(N)=NC(=N)N1OCOc1cc(Cl)c(Cl)cc1Cl`, the inhibition in experiment [1] was -2.15%; in experiment [2] it was 0.84%; in experiment [3], 6.16%.

For the compound `CCN(CCCN1CCCCC1)c1cc(C)nc(Nc2ccc3c(c2)CCC3)n1`, the inhibition was -1.26% in experiment [1], 1.07% in experiment [2] and 0.58% in experiment [3].

On to `Cc1ccc2[nH]c(NC#N)nc2c1`, for which the inhibition is 0.53% in experiment [1], 0.67% in experiment [2] and 0.78% in experiment [3].

For `CCOc1ccc(C(=O)Nc2cc(Br)c3c(c2)CNCC3)cc1C(F)(F)F`, the inhibition in experiment [1] was -0.39%; in experiment [2], -2.66%; in experiment [3] it was -2.48%.

For `CCN(CC)CCCNC(=O)/C(=C/C=C/c1cc2cc(Cl)c(Cl)cc2[nH]1)OC`, the inhibition in experiment [1] was found to be 7.56%; in experiment [2], 11.3%; in experiment [3], 7.84%.

The inhibition is the drop in the measured response relative to a control, in per cent.
